Laboratory results: ChEMBL document CHEMBL3988442, “University of Dundee, Small-Polar-MMV Screening Library” (2021)
The whole screen tested about 48,000 compounds, of which about 13,000 (27%) showed an effect of 50% or more. Some of the results follow.

Test system: Wolbachia pipientis
Experiment: Anti-Wolbachia Cell-Based Screen
Assay type: functional
Parameters: scale not given: in the data most compounds retested in dose-response had high values
Settings: 5 µM

SMILES | Percent Effect
COc1ccc(C(=O)N2CCC(c3nccn3C(C)C)CC2)cc1OC | -4.969%
CN(C)Cc1nnc(C2CCN(c3nccc(N)n3)CC2)n1C1CC1 | 9.294%
CC(C)CCNC(=O)c1ccc(Cl)c(NS(C)(=O)=O)c1 | 2.284%
Cc1cccc(OCC(=O)N(C)C2CCN(CC3CCOC3)CC2)c1 (stereo unspecified) | -8.689%
Cn1nc(C(=O)N2CCOCC2)c2c1CN(CC1CCC1)C2 | 98%
CCS(=O)(=O)N1C[C@@H](C(=O)NC(C)C)[C@@]2(Cc3ccccc3C(=O)N2)C1 | 141.4%
O=C(NCc1ccc(C(=O)N2CCCC2)cc1)c1cn2c(n1)CNCC2 | -4.939%
CC(=O)N(C)CC(=O)Nc1cccc(N2CCN(CC3CC3)CC2)c1 | -2.755%
CCCS(=O)(=O)CC(=O)N1CCCC1c1noc(C2CC2)n1 (stereo unspecified) | -6.337%
OC(CN(Cc1ccccc1)Cc1cscn1)c1ccco1 (stereo unspecified) | 18.92%
CC(=O)NC1CCN(c2ncnc3c2c(C)nn3C)C1 (stereo unspecified) | -10.72%
C[S+]([O-])c1nncn1CC(=O)c1ccc2c(c1)CCO2 (stereo unspecified) | -1.094%
Cc1cn([C@H]2CCNC[C@]2(C)O)c(=O)[nH]c1=O | 91.37%
Cc1nn(C)c(Cl)c1C1CCCN1C(=O)CCNc1ncccn1 (stereo unspecified) | 95.62%
COc1ccc(C(C(=O)O)N2CCN(C3CCCC3)CC2)cc1C (stereo unspecified) | 19.06%
O=C(CCCc1ccccn1)NCC(O)c1ccccc1Cl (stereo unspecified) | 8.067%
CCC(CC)C(CNC(=O)Nc1ccc(OC)cc1)N1CCOCC1 (stereo unspecified) | 4.336%
Cc1cc(F)ccc1OC1(C(=O)O)CCN(Cc2cccnc2N)CC1 | -8.297%
Fc1cccc(CN2CCOC3(COCCN(CC4CC4)C3)C2)c1.O=C(O)C(F)(F)F.O=C(O)C(F)(F)F (stereo unspecified) | 100.6%
CCc1noc(C)c1C(=O)N1CCCC1Cn1cc(C)cn1 (stereo unspecified) | 5.124%
CC(=O)N1CCC(c2cc3c(ncn3C)c(-c3cnn(C)c3)n2)CC1 | -10.45%
O=C(CN1CCCC1Cn1cncn1)NCCOc1ccc(F)cc1 (stereo unspecified) | 135.9%

SMILES | Percent Effect
CSc1ccc(NC(=O)Nc2ccc3c(c2)N(S(C)(=O)=O)CC3)cc1 | -6.619%
CN(C)CCNc1cc(-c2ncccn2)c2cc[nH]c2n1 | -0.2256%
Cc1nc[nH]c1CN1C[C@@H]2CC[C@H](C1)N(C(=O)CCNS(C)(=O)=O)C2 | -6.405%
CCNC(=O)CNC(=O)Nc1c(F)cc(F)cc1-c1ccccc1 | 120.1%
Cc1ccn(CC(=O)Nc2cc(-c3ccncc3)[nH]n2)n1 | -0.1185%
Cc1nc(CN2C[C@@H]3CN(C(=O)NC(C)C)C[C@@H]3C2=O)cs1.O=C(O)C(F)(F)F | 4.242%
COCC1CC2(CCN(S(=O)(=O)C3CC3)CC2)CN1c1ncccn1.O=C(O)C(F)(F)F (stereo unspecified) | -3.839%
N#Cc1cccnc1N1CCCC(CO)(CCOc2ccccc2)C1 (stereo unspecified) | 0.3876%
COCCC(=O)N1CCn2cc(CN3CCN(C)CC3)nc2C1.O=C(O)C(F)(F)F.O=C(O)C(F)(F)F | -0.4638%
CC(=O)c1ccc(S(=O)(=O)NCC2CCN(c3cnccn3)CC2)cc1 | 109.4%
Cc1cc2occ(CC(=O)N3CCC(O)(CN(C)C)C3)c2cc1Cl (stereo unspecified) | -55.74%
COc1ccc(-n2cnnc2SCCC#N)cn1 | -2.783%
Cc1nc(NC(=O)NCCCN2CCC(C(N)=O)CC2)sc1C | 92.76%
Cc1c(CNCCCOc2cccnc2)c2ccccc2n1CC(N)=O | -2.741%
CC(C)N(C)CCCNC(=O)c1cnn(C(C)(C)C)c1C(F)(F)F | 5.452%
COCc1ncn2c1CN(S(=O)(=O)Cc1ccc(C)cc1)CC2.O=C(O)C(F)(F)F | 14.75%
CN(C)S(=O)(=O)N1CCC(Oc2ccc(C#N)cc2)CC1 | -11.9%
COCc1ccccc1C(=O)NCC(O)c1ccc(Cl)s1 (stereo unspecified) | 11.9%
Cc1csc(C(=O)NCCn2nc(-n3cncn3)ccc2=O)c1 | 104.4%
O=C(N[C@@H]1CN(c2ncccn2)[C@@H]2CCCO[C@@H]21)c1cnccn1 | -12.54%
CN(C(=O)c1cc(Cl)c[nH]1)C1CCN(c2ccccn2)CC1 | -4.084%
CC(C(=O)N1CCc2ccccc2C1)N(C)Cc1cscn1 (stereo unspecified) | -9.272%

SMILES | Percent Effect
Cc1ccn(CC(=O)NCCCOc2ccccc2F)c(=O)c1 | 116.2%
CCc1cnc(NC2CCc3c(ccc(=O)n3C)C2)nc1 (stereo unspecified) | -4.602%
Cc1ccc(C(=O)Nc2cn[nH]c2)cc1C | -10.82%
O=C1NC(c2ccccc2)=N[C@@]12CC[C@@H]1CN(Cc3ccoc3)C[C@@H]12 | -8.675%
O=C(CN1CCN(CCO)CC1)NC(C1CC1)C1CC1 | -6.092%
CN(Cc1ccsc1)Cc1ccc(C2CCCCO2)o1 (stereo unspecified) | 10.63%
Cc1cnc(N2CCCC3(CCN(Cc4csc(C)n4)C3=O)C2)nc1.O=C(O)C(F)(F)F.O=C(O)C(F)(F)F (stereo unspecified) | -16.03%
CCC[C@@H]1CN(C(=O)c2conc2-c2ccccc2)C[C@H]1N(C)C | -6.905%
CN1CCOC(CNCc2nc(-c3ccco3)no2)C1 (stereo unspecified) | -7.293%
Cc1ncccc1-c1cc2cccnc2n1CCCNC(=O)C1CC1.Cl | 102.7%
COc1cccc(O)c1CN1CCCC(Nc2cccc(F)c2)C1 (stereo unspecified) | -13.27%
Cc1ncc2c(n1)CN(Cc1ncc(C(C)(C)C)o1)CC2 | 13.07%
Cn1cc(CC2CCN(C(=O)NCCCc3ccc(O)cc3)C2)cn1 (stereo unspecified) | 109.7%
CC(C)=CCN1CC2(CCN(C(=O)CCn3ccnc3C)CC2)CC1=O | 86.66%
CN(Cc1ccc(Cl)c(F)c1)C(=O)CCc1ccncc1 | 0.9629%
CCNc1ncc(C(=O)NC2CCSC2)cn1 (stereo unspecified) | 5.956%
CNC(=O)c1cccc(Nc2cnn(C)c2)c1 | -6.81%
C[C@H](NC(=O)OC(C)(C)C)c1nnc(S(=O)(=O)Cc2cccc(F)c2)o1 | 143.7%
COC(C)(C)CNC(=O)N(C)Cc1nc(-c2ccccc2)c[nH]1 | -6.978%
CS(=O)(=O)NC1CCN(C(=O)COCc2ccccc2)CC1 | -3.192%
Cc1cccc2nc(C(=O)N3CCC(Nc4cccnn4)CC3)cn12 | -6.08%
Cc1cc(C[C@@H]2COC[C@@H]2NC(=O)CN2CCc3ccccc3C2)on1 | -17.37%

SMILES | Percent Effect
CN(C)Cc1nn(C)c2c1CN(C(=O)Nc1cccc(F)c1)C2 | -15.2%
CCc1nc(N)nc(N2CCCC3(CCN(C)CC3)CC2)c1C | 62.58%
c1csc(N2CCCN(Cc3noc(C4CC4)n3)CC2)n1 | 107.3%
O=C(Cc1cccc(F)c1)N1CCc2ncnc(NC3CC3)c2CC1.O=C(O)C(F)(F)F | 106%
CNC(=O)c1coc(-c2csc(C)n2)c1 | 7.776%
CCCn1ccnc1-c1nccn1CCC(N)=O | -22.61%
O=C(c1cc2c([nH]c1=O)CCC2)N1CCCC1c1cccnc1 (stereo unspecified) | -4.003%
CCN1CC(CN(C)Cc2nc(-c3cccc(C)c3)oc2C)CC1=O (stereo unspecified) | 105.1%
Cn1ccnc1CN1CCCCC1c1nc(-c2ccccc2)no1 (stereo unspecified) | 18.03%
CC(=O)N1CCC2(CC1)CN(C(=O)c1ccc3c(c1)OCCO3)C2 | -18.73%
CCC1CCCCCN1C(=O)c1cc(C#N)c(SC)[nH]c1=O (stereo unspecified) | 95.93%
Cc1ccc(C(=O)NCCC(C)C)cc1NS(C)(=O)=O | -0.7863%
CCOC(=O)C(C)Nc1ccc(CCN2CCOCC2)cc1 (stereo unspecified) | 97.92%
CO[C@H]1CCN(Cc2cccc(C)n2)[C@@H]2CN(Cc3cccnc3)C[C@H]12.O=C(O)C(F)(F)F.O=C(O)C(F)(F)F.O=C(O)C(F)(F)F.O=C(O)C(F)(F)F | -9.589%
Cn1cc(CNC(=O)c2cc3c(s2)CCCCC3)cn1 | -22.89%
O=C(Cc1ccccc1O)Nc1ccc(N2CCCC2)nc1 | 0.2058%
O=C(CCN1CCOC(CNc2cccnn2)C1)NC1CCCCC1 (stereo unspecified) | 89.48%
O=C(CN1CCc2[nH]c3ccccc3c2C1)NCc1ccco1 | -4.019%
Cc1nc(C)c(C(=O)N2CCc3c(Cl)cccc32)o1 | -6.606%
CCn1c(SCC(N)=O)nnc1-c1csc2c1CCCC2 | 115.1%
COCCN(CCOC)C(=O)c1sc(C)nc1C | -9.667%
CCC(C)(CC(=O)OC)NCc1nc(C)no1 (stereo unspecified) | -15.67%

SMILES | Percent Effect
NC(=O)c1nc2c(s1)CCN(C(=O)Nc1cccc(Cl)c1)CC2 | 103.6%
Cc1nc2cc(C3CCN(Cc4cccc(F)c4F)C3)nn2c(O)c1C.O=C(O)CC(O)(CC(=O)O)C(=O)O (stereo unspecified) | -10.9%
c1ccc(-n2ncc(CNC3CCc4ncnn4C3)n2)cc1 (stereo unspecified) | -11.2%
Cn1nc(COc2cccnc2)c2c1CCN(Cc1ccco1)C2.O=C(O)C(F)(F)F.O=C(O)C(F)(F)F | -12.77%
CCN(CCNCc1cccc(C#N)c1)C1CC1 | -10.23%
CN(C)c1ncc(-c2ccncc2)c(CCNC(=O)C2CC2)n1 | 144.3%
COC1CCN(C(=O)c2c(Cl)c3ccccc3n2C)CC1 | -0.1607%
Cc1cc(CC(=O)NCC(O)COc2ccc(F)c(F)c2)no1 (stereo unspecified) | -5.317%
COCCN1C(=O)[C@H]2CC[C@@H]1CN(C(=O)Cc1ccc(O)c(Cl)c1)C2 | 12.68%
COCCN1CCN(C(=O)C[C@@H]2C[C@@H](C(C)C)[C@H](CC#N)C=C2C)CC1 | 7.225%
CC(C)n1nc2c(cc1=O)CN(c1nc3ccccc3s1)CC2 | 8.102%
COc1cc2ncn(CC(=O)NCCCN(C)C)c(=O)c2cc1OC | 7.86%
Cn1cc(C(O)CNC(=O)Nc2cc(F)ccc2-n2cccn2)cn1 (stereo unspecified) | -4.933%
O=S(=O)(c1ccc(F)cc1)N1CCN(CCCn2ccnc2)CC1 | 9.586%
CC(C)c1noc(CCC(=O)N2CCN(C)CC2c2ccccc2)n1 (stereo unspecified) | 2.762%
CS(=O)(=O)CCN(Cc1cccc(O)c1)C1CCC(O)CC1 (stereo unspecified) | -5.154%
COc1cccc(CNC(=O)CCC2=Nc3ccccc3S(=O)(=O)N2)c1 | 114.6%
COc1c(C2CCCN2C(=O)c2csc(C(C)C)n2)c(C)nn1C (stereo unspecified) | 8.615%
